Source: PubChem BioAssay (NCATS)
Where “and” joins values, the source holds several entries; their conditions need not be identical. Equal entries are not always repeated. Inconclusive results are not listed. Calls of active or inactive are those of the source. Unless noted, calls follow the shape of the dose curve; as a rule, active = well fitted curve in the direction sought with a large enough effect; inconclusive = small, poorly fitted or top-dose-only effect, or another doubt; inactive = no such curve, though single readings can be large; an effect the other way counts as inactive or inconclusive.

Tests used:
[1] = Cell Viability - BJ (AID 421; calls by dose curve;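 also: potency is read from the fitted curve at half-maximal effect; cells exposed to compound for 40 hours at 37 °C before readout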); conditions: BJ fibroblast viability, qHTS
How it was run: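 Cytotoxicity in human BJ foreskin fibroblasts is scored as loss of cellular ATP after a 40-hour exposure, measured by luciferase luminescence. Controls are DMSO and 100 uM tamoxifen.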

[2] = Cell Viability - HepG2 (AID 433; calls by dose curve;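 also: potency is read from the fitted curve at half-maximal effect; cells exposed to compound for 40 hours; potency for ATP loss meaning cytotoxicity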); conditions: qHTS
How it was run: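 In this qHTS format, a 40 h, 37 °C compound incubation of HepG2 cells in complete medium precedes a 20 min CellTiter-Glo step at room temperature. Tamoxifen and doxorubicin serve as positive controls; Hill-equation fits yield AC50.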

[3] = Cell Viability - HUV-EC-C (AID 542); conditions: HUV-EC-C endothelial cell viability, qHTS; series mostly up to 92.2 µM;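 also: cells exposed to compound for 40 hours; % is scaled to controls: 0 for no effect and ±100 for the full control effect; nearly all actives have a fitted effect of over 35% in size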
How it was run: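 CellTiter-Glo luminescence measured ATP loss in HUV-EC-C cells (1000/well) after 40 hr compound exposure at 37 °C, in complete culture medium. Concentration-response data were Hill-fitted to give AC50.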

[4] = Cell Viability - Mesenchymal (AID 546); conditions: mesenchymal cells viability, qHTS; activity change, negative = cytotoxicity: at 91.7 µM (top of the series);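 also: cells exposed to compound for 40 hours before reading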
How it was run: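 CellTiter-Glo luminescence (intracellular ATP, 20 min room temperature) after 40 hr compound exposure at 37 °C of 1000 glomerulus-derived human kidney mesenchymal cells/well; AC50 values obtained by fitting qHTS concentration-response data to the Hill equation.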

[5] = Cellular Toxicity (caspase-3) Jurkat (AID 655); conditions: Jurkat caspase-3 activation, luminescence; caspase-3 activation: at 92.2 µM (top of the series), DMSO = 0%, tamoxifen = 100%;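 also: cells exposed to compound for 16 h at 37 °C before reading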
How it was run: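 qHTS in human Jurkat T-cell leukemia line: 16 hr compound treatment at 37 °C, caspase-3/7 activity measured by Caspase-Glo luminescence. AC50 derived from Hill equation.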

[6] = Cellular Toxicity (caspase-3) NIH 3T3 (AID 666); conditions: NIH 3T3 caspase-3 activation, apoptosis/toxicity, 0% DMSO, 100% is 100 µM tamoxifen; series mostly up to 92.2 µM;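 also: caspase signal read after 16 h compound exposure; 0% = DMSO basal and 100% = 100 µM tamoxifen stimulation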
How it was run: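 Caspase-Glo 3/7 luminescence reported caspase activation in 1000 NIH 3T3 cells/well after 16 h compound exposure at 37 C. DMSO set basal and 100 uM tamoxifen set 100% stimulation; concentration-response modeled with the Hill equation for AC50.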

[7] = Cell Viability - LYMP1-002 - Assay at 16 hr (AID 948); conditions: LYMP1-002 lymphoblastoid cell viability; series mostly up to 92.2 µM;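 also: 0% = DMSO alone and full effect = 92 µM tetraoctylammonium bromide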
How it was run: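 In this qHTS, lymphoblastoid LYMP1-002 cells (human) receive compounds for 16 hr at 37 C. Viability is taken from CellTiter-Glo ATP luminescence, and AC50 derives from standard Hill fits.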

[8] = MultiTox-Fluor Cytotoxicity Assay - LYMP1-002 - Live Cells (AID 955); conditions: LYMP1-002 lymphoblastoid live-cell protease fluorescence viability; series mostly up to 46.1 µM;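 also: cells exposed to compound for 16 hours; % is scaled to controls: 0 for no effect and ±100 for the full control effect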
How it was run: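 After 16 h compound exposure at 37 C, live LYMP1-002 lymphoblastoid cells (2500/well) were quantified by cleavage of cell-permeant GF-AFC substrate, read at 405/510 nm after 60 min. Concentration-response fitted with Hill equation for AC50.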

[9] = Cell Viability - LYMP2-011 (AID 969); conditions: LYMP2-011 lymphoblastoid cells viability; series mostly up to 92.2 µM;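 also: 0% = DMSO only and full inhibition = 92 µM tetraoctylammonium bromide; nearly all actives have a fitted effect of over 60% in size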
How it was run: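 Cytotoxicity qHTS with ATP content as read-out: lymphoblastoid cells (2500/well) exposed to compound for 24 h at 37 C, then luciferase luminescence measured. Concentration-response data fitted with the standard Hill equation to give AC50.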

[10] = Cell Viability - LYMP2-013 (AID 970); conditions: LYMP2-013 lymphoblastoid cells viability; series mostly up to 92.2 µM;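 also: 0% = DMSO only and full inhibition = tetraoctylammonium bromide control; nearly all actives have a fitted effect of over 55% in size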
How it was run: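 qHTS cytotoxicity: ATP-dependent luminescence (CellTiter-Glo, 30 min room temperature) read after 24 h compound exposure at 37 C of 2500 LYMP2-013 lymphoblastoid cells per well. Concentration-response fitted with Hill equation to give AC50.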

[11] = Cell Viability - LYMP2-023 (AID 975); conditions: LYMP2-023 lymphoblastoid cell viability; series mostly up to 92.2 µM;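 also: cellular ATP measured by luciferase luminescence as viability proxy; plate controls were DMSO only for no effect and 92 µM tetraoctylammonium bromide control for full effect; nearly all actives have a fitted effect of over 55% in size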
How it was run: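 Intracellular ATP, read by CellTiter-Glo luminescence, reports viability after 24 hr compound exposure at 37 C. 2500 lymphoblastoid cells/well (LYMP2-023) seeded 5 hr beforehand; Hill fits give AC50; positive control tetraoctylammonium bromide.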

[12] = Cell Viability - LYMP2-025 (AID 976); conditions: LYMP2-025 lymphoblastoid cell viability; series mostly up to 92.2 µM;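 also: plate controls were DMSO only for no effect and tetraoctylammonium bromide control for full effect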
How it was run: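 Cytotoxicity read as loss of intracellular ATP (luciferase luminescence) after 24 h compound treatment at 37 C. Uses LYMP2-025 lymphoblastoid cells in 1536-well format; Hill-equation modelling gives AC50; tetraoctylammonium bromide as positive control.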

[13] = Cell Viability - LYMP2-007 (AID 979); conditions: LYMP2-007 lymphoblastoid cell viability; series mostly up to 92.2 µM;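 also: cells exposed to compound for 24 h before reading; 0% = DMSO only and the negative end = 92 µM tetraoctylammonium bromide; nearly all actives have a fitted effect of over 60% in size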
How it was run: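 AC50 values come from Hill-equation fits of luminescent intracellular ATP (CellTiter-Glo, 30 min, room temperature) following 24 h compound exposure at 37 C. Cells: LYMP2-007 lymphoblastoid line, 2500 per well, in complete culture medium.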

[14] = Cell Viability - LYMP2-008 (AID 980); conditions: LYMP2-008 lymphoblastoid cell viability, qHTS; series mostly up to 92.2 µM; also: % is scaled to controls: 0 for no effect and ±100 for the full control effect; nearly all actives have a fitted effect of over 60% in size
How it was run: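 Cytotoxicity determined from ATP-dependent luciferase luminescence (CellTiter-Glo) following 24 h compound exposure of human lymphoblastoid LYMP2-008 cells at 37 C. Concentration-response data fitted to the Hill equation to give AC50.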

[15] = Cell Viability - LYMP2-014 (AID 983); conditions: LYMP2-014 lymphoblastoid cells, viability qHTS; series mostly up to 92.2 µM;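 also: plate controls were DMSO only for no effect and 92 µM tetraoctylammonium bromide for full effect; nearly all actives have a fitted effect of over 50% in size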
How it was run: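 Intracellular ATP loss, read by luciferase luminescence, measures acute cytotoxicity after 24 h compound exposure of lymphoblastoid LYMP2-014 cells (2500/well, 37 C). Concentration-response data fitted to the Hill equation for AC50.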

[16] = Cell Viability - LYMP2-016 (AID 984); conditions: LYMP2-016 lymphoblastoid cell viability, qHTS; series mostly up to 92.2 µM; also: % is scaled to controls: 0 for no effect and ±100 for the full control effect; nearly all actives have a fitted effect of over 55% in size
How it was run: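 Concentration-dependent ATP depletion measured in LYMP2-016 lymphoblastoid cells, 24 h, 37 C; luciferase-based luminescent detection; Hill-equation AC50.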

[17] = Cell Viability - LYMP2-018 (AID 985); conditions: LYMP2-018 lymphoblastoid cells, viability (qHTS); series mostly up to 92.2 µM;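 also: plate controls were DMSO only for no effect and tetraoctylammonium bromide at 92 µM for full effect; nearly all actives have a fitted effect of over 50% in size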
How it was run: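 Viability read as CellTiter-Glo luminescence (cellular ATP) after 24 hr compound exposure at 37 C of 2500 LYMP2-018 lymphoblastoid cells/well, pre-plated 5 hr. Hill-equation modelling gave AC50.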

[18] = Cell Viability - LYMP2-026 (AID 989); conditions: LYMP2-026 lymphoblastoid cell viability, qHTS; series mostly up to 92.2 µM; also: % is scaled to controls: 0 for no effect and ±100 for the full control effect; nearly all actives have a fitted effect of over 50% in size
How it was run: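 Cytotoxicity read as ATP-dependent luminescence (CellTiter-Glo, 30 min room temperature) after 24 h compound treatment at 37 C. LYMP2-026 lymphoblastoid line seeded at 2500 cells/well; AC50 derived by standard Hill equation.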

[19] = Cell Viability - LYMP1-002 - Assay at 40 hr (AID 994); conditions: LYMP1-002 lymphoblastoid cell viability; series mostly up to 92.2 µM;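 also: 0% = DMSO only and full inhibition = 92 µM tetraoctylammonium bromide; nearly all actives have a fitted effect of over 60% in size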
How it was run: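 Cytotoxicity was read as loss of cellular ATP (CellTiter-Glo luminescence) after 40 hr compound exposure at 37 C of 2500 LYMP1-002 lymphoblastoid cells per well. Concentration-response data were fitted with the standard Hill equation to give AC50.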

[20] = qHTS assay for cell viability of HEK293 cells (AID 743288); conditions: ATP luminescence (CellTiter-Glo), 18 h; max response: hits give low values; also: % is scaled to controls: 0 for no effect and ±100 for the full control effect; nearly all actives have a fitted effect of over 50% in size
How it was run: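 HEK293, 18 h, 37 C, ATP luminescence. Cells at 2,000/well were allowed at least 5 h to settle before dosing; CellTiter-Glo developed 30 min at RT.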

CC(=O)c1ccc(Cl)c(Cl)c1Cl
inactive: Potency [1] > 92 µM | Potency [2] > 92 µM | Potency [3] | Potency [4] | Potency [5] | outcome [6] | Potency [7] | outcome [8] | Potency [9] | Potency [10] | Potency [11] | Potency [12] | Potency [13] | Potency [14] | Potency [15] | Potency [16] | Potency [17] | Potency [18] | Potency [19] | max response [20] 4.03%

O=[N+]([O-])c1ccccc1Nc1ccccc1
inactive: Potency [1] > 92 µM | Potency [2] > 92 µM | Potency [3] | Potency [4] | Potency [5] | outcome [6] | Potency [7] | outcome [8] | Potency [9] | Potency [10] | Potency [11] | Potency [12] | Potency [13] | Potency [14] | Potency [15] | Potency [16] | Potency [17] | Potency [18] | Potency [19] | max response [20] -4.25%

Oc1c(Cl)cc(Cl)c(Cl)c1Cl
active: caspase-3 activation [5] 91.2%
inactive: Potency [1] > 92 µM | Potency [2] > 92 µM | Potency [3] | Potency [4] | outcome [6] | Potency [7] | outcome [8] | Potency [9] | Potency [10] | Potency [11] | Potency [12] | Potency [13] | Potency [14] | Potency [15] | Potency [16] | Potency [17] | Potency [18] | Potency [19] | max response [20] -22.8% and -1.71%

COc1ccc([N+](=O)[O-])cc1N
inactive: Potency [1] > 92 µM | Potency [2] > 92 µM | Potency [3] | Potency [4] | Potency [5] | outcome [6] | Potency [7] | outcome [8] | Potency [9] | Potency [10] | Potency [11] | Potency [12] | Potency [13] | Potency [14] | Potency [15] | Potency [16] | Potency [17] | Potency [18] | Potency [19] | max response [20] -2.82% and -3.03%

COc1ccc(C)cc1N
inactive: Potency [1] > 92 µM | Potency [2] > 92 µM | Potency [3] | Potency [4] | Potency [5] | outcome [6] | Potency [7] | outcome [8] | Potency [9] | Potency [10] | Potency [11] | Potency [12] | Potency [13] | Potency [14] | Potency [15] | Potency [16] | Potency [17] | Potency [18] | Potency [19] | max response [20] -15%

OCC(CBr)(CBr)CBr
inactive: Potency [1] > 92 µM | Potency [2] > 92 µM | Potency [3] | Potency [4] | Potency [5] | outcome [6] | Potency [7] | outcome [8] | Potency [9] | Potency [10] | Potency [11] | Potency [12] | Potency [13] | Potency [14] | Potency [15] | Potency [16] | Potency [17] | Potency [18] | Potency [19] | max response [20] -19.9%

Oc1ccc2c(c1)OCO2
inactive: Potency [1] > 92 µM | Potency [2] > 92 µM | Potency [3] | Potency [4] | Potency [5] | outcome [6] | Potency [7] | outcome [8] | Potency [9] | Potency [10] | Potency [11] | Potency [12] | Potency [13] | Potency [14] | Potency [15] | Potency [16] | Potency [17] | Potency [18] | Potency [19] | max response [20] 7.08%

c1c[nH]cn1
inactive: Potency [1] > 92 µM | Potency [2] > 92 µM | Potency [3] | Potency [4] | Potency [5] | outcome [6] | Potency [7] | outcome [8] | Potency [9] | Potency [10] | Potency [11] | Potency [12] | Potency [13] | Potency [14] | Potency [15] | Potency [16] | Potency [17] | Potency [18] | Potency [19] | max response [20] -0.708%

Cc1ccc2ccc3cccc4ccc1c2c34
inactive: Potency [1] > 92 µM | Potency [2] > 92 µM | Potency [3] | Potency [4] | Potency [5] | outcome [6] | Potency [7] | outcome [8] | Potency [9] | Potency [10] | Potency [11] | Potency [12] | Potency [13] | Potency [14] | Potency [15] | Potency [16] | Potency [17] | Potency [18] | Potency [19] | max response [20] -6.64%

c1ccc(SCCSc2ccccc2)cc1
inactive: Potency [1] > 92 µM | Potency [2] > 92 µM | Potency [3] | Potency [4] | Potency [5] | outcome [6] | Potency [7] | outcome [8] | Potency [9] | Potency [10] | Potency [11] | Potency [12] | Potency [13] | Potency [14] | Potency [15] | Potency [16] | Potency [17] | Potency [18] | Potency [19] | max response [20] 3.66%

O=[N+]([O-])c1cccc(I)c1
inactive: Potency [1] > 92 µM | Potency [2] > 92 µM | Potency [3] | Potency [4] | Potency [5] | outcome [6] | Potency [7] | outcome [8] | Potency [9] | Potency [10] | Potency [11] | Potency [12] | Potency [13] | Potency [14] | Potency [15] | Potency [16] | Potency [17] | Potency [18] | Potency [19] | max response [20] -9.2%

c1ccc(COCc2ccccc2)cc1
inactive: Potency [1] > 92 µM | Potency [2] > 92 µM | Potency [3] | Potency [4] | Potency [5] | outcome [6] | Potency [7] | outcome [8] | Potency [9] | Potency [10] | Potency [11] | Potency [12] | Potency [13] | Potency [14] | Potency [15] | Potency [16] | Potency [17] | Potency [18] | Potency [19] | max response [20] 0.589%
